Results filed as inconclusive are left out. Calls of active or inactive are those of the source. The calls were made as follows, unless noted: active = hit-call score of the fitted dose curve at least 0.9, where 1 is the maximum; inconclusive = response in the unintended direction; inactive = score below 0.9.
Experiments:
[1] = read-out: Thyroid Hormone Responsive (THRSP), THRSP (gene 7069); experiment: LTEA_HepaRG_THRSP: Life Technologies and Expression Analysis (LTEA) Assay for Thyroid Hormone Responsive (THRSP) using HepaRG (AID 2283536; active = hit-call score of the fitted dose curve at least 0.9, where 1 is the maximum; inactive = score below 0.9); settings: mRNA level, 48 h; actives raise or lower the signal
Summary of the method: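 mRNA induction or loss relative to 0.5% DMSO vehicle was fitted bidirectionally across an eight-point curve whose highest exposure was 100 uM. Human HepaRG liver cells received chemicals in duplicate over 48 h before RNA extraction.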

[2] = read-out: Cellular tumor antigen p53 (Homo sapiens) (UniProt P04637); experiment: LTEA_HepaRG_TP53: Life Technologies and Expression Analysis (LTEA) Assay for Tumor Protein P53 (TP53) using HepaRG (AID 2283537; active = hit-call score of the fitted dose curve at least 0.9, where 1 is the maximum; inactive = score below 0.9); settings: mRNA level, 48 h; actives raise or lower the signal
Summary of the method: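 HepaRG, 48 h exposure, top 100 uM, half-log 8-point, 0.5% DMSO vehicle, duplicates. Read: TP53 mRNA by TaqMan qRT-PCR, normalised to ACTB/GAPDH/POLR2A; bidirectional fit vs DMSO.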

[3] = read-out: UDP glucuronosyltransferase (UGT1A1), UGT1A1 (gene 54658); experiment: LTEA_HepaRG_UGT1A1: Life Technologies and Expression Analysis (LTEA) Assay for UDP glucuronosyltransferase (UGT1A1) using HepaRG (AID 2283538; active = hit-call score of the fitted dose curve at least 0.9, where 1 is the maximum; inactive = score below 0.9); settings: mRNA level, 48 h; actives raise or lower the signal
Summary of the method: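 Readout is UGT1A1 transcript level by qRT-PCR, normalized to three housekeeping genes, after 48 h chemical treatment of HepaRG cells. Concentrations ran from 100 uM down in half-log steps with 0.5% DMSO, and gain or loss relative to DMSO was fitted.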

[4] = read-out: UDP glucuronosyltransferase (UGT1A6), UGT1A6 (gene 54578); experiment: LTEA_HepaRG_UGT1A6: Life Technologies and Expression Analysis (LTEA) Assay for UDP glucuronosyltransferase (UGT1A6) using HepaRG (AID 2283539; active = hit-call score of the fitted dose curve at least 0.9, where 1 is the maximum; inactive = score below 0.9); settings: mRNA level, 48 h; actives raise or lower the signal
Summary of the method: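 HepaRG, 48 h post-plating switch to serum-free induction medium; chemical 48 h, 100 uM top, half-log x8, duplicate, 0.5% DMSO. Phenobarbital 1mM induction control. UGT1A6 mRNA by TaqMan qRT-PCR; gain/loss fit vs DMSO.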

[5] = read-out: X-box binding protein 1 (XBP1), XBP1 (gene 7494); experiment: LTEA_HepaRG_XBP1: Life Technologies and Expression Analysis (LTEA) Assay for X-box binding protein 1 (XBP1) using HepaRG (AID 2283540; active = hit-call score of the fitted dose curve at least 0.9, where 1 is the maximum; inactive = score below 0.9); settings: mRNA level, 48 h; actives raise or lower the signal
Summary of the method: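 Transcript levels of XBP1, measured by qRT-PCR and normalised to three housekeeping genes, were fitted bidirectionally relative to 0.5% DMSO controls. Human HepaRG cells received eight-point half-log dilutions from 100 uM for 48 h.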

[6] = LTEA_HepaRG_LDH_cytotoxicity: Cytotoxicity Assessment in the Life Technologies and Expression Analysis (LTEA) Assay (AID 2283563);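 as to AC50: LDH activity released into spent culture medium as a marker of cell death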
Summary of the method: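 Cells were thawed and plated for 48 h. Medium was then replaced with serum-free induction medium. Chemicals (8 half-log points, maximum 100 uM, 0.5% DMSO) were added in duplicate for 48 h, after which spent medium was assayed for LDH.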

[7] = TOX21_p53_BLA_p2_viability: Viability Assessment in the Tox21 HCT-116 p53 Agonism Beta-lactamase Assay, Phase 2 (AID 2283591);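 also: compound exposure lasted 16 h at 37 °C; actives lower the ATP signal meaning cytotoxicity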
Summary of the method: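 Cytotoxicity readout: CellTiter-Glo ATP luminescence, 30 min at room temperature, after the beta-lactamase read. Cells were HCT116 exposed 16 h at 37C to compounds pin-transferred at 217-fold dilution from DMSO stocks.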

[8] = target: Cellular tumor antigen p53 (Homo sapiens) (UniProt P04637); experiment: TOX21_p53_BLA_p2_ratio: Tox21 HCT-116 p53 Agonism Beta-lactamase Assay, Ratio, Phase 2 (AID 2283592)
Summary of the method: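 HCT116 p53-bla; 4000 cells/well; 5 h pre-incubation; cpd in DMSO, 217-fold dilution; 16 h 37C/5% CO2; CCF4-AM 2 h RT; Ex 405, Em 460/530 ratio; DMSO = baseline; positive fitting direction.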

[9] = target: Cellular tumor antigen p53 (Homo sapiens) (UniProt P04637); experiment: TOX21_p53_BLA_p3_ratio: Tox21 HCT-116 p53 Agonism Beta-lactamase Assay, Ratio, Phase 3 (AID 2283596)
Summary of the method: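 HCT116 p53-bla cells (4000/well) given compound in DMSO (217-fold dilution) after 5 h, incubated 16 h at 37C. CCF4-AM substrate 2 h at room temperature; 460/530 nm emission ratio, gain fitted against DMSO.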

[10] = TOX21_p53_BLA_p4_viability: Viability Assessment in the Tox21 HCT-116 p53 Agonism Beta-lactamase Assay, Phase 4 (AID 2283597);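 also: hits lower the luminescence signal meaning cytotoxicity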
Summary of the method: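 Cells plated, 5 h pre-incubation; DMSO compounds pinned (217-fold dilution); 16 h, 37C/5% CO2; CCF4-AM 2 h RT; CellTiter-Glo 30 min RT; luminescence read.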

[11] = target: Cellular tumor antigen p53 (Homo sapiens) (UniProt P04637); experiment: TOX21_p53_BLA_p5_ratio: Tox21 HCT-116 p53 Agonism Beta-lactamase Assay, Ratio, Phase 5 (AID 2283599)
Summary of the method: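 Beta-lactamase reporter ratio (blue 460 nm over green 530 nm, 405 nm excitation) after 2 h CCF4-AM loading, in HCT-116 cells exposed 16 h at 37 C to compounds pinned at 217-fold dilution. Increases relative to DMSO baseline scored.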

[12] = TOX21_p53_BLA_p5_viability: Viability Assessment in the Tox21 HCT-116 p53 Agonism Beta-lactamase Assay, Phase 5 (AID 2283600)
Summary of the method: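 4000 cells/well; 5 h pre-incubation; DMSO compounds pin-transferred, 217-fold dilution; 16 h, 37C/5% CO2; CCF4-AM 2 h RT; CellTiter-Glo 30 min RT; luminescence.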

[13] = target: Cellular tumor antigen p53 (Homo sapiens) (UniProt P04637); experiment: TOX21_p53_BLA_p4_ratio: Tox21 HCT-116 p53 Agonism Beta-lactamase Assay, Ratio, Phase 4 (AID 2283601)
Summary of the method: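 Signal is the blue/green (460nm/530nm) ratio of cleaved versus uncleaved CCF4-AM substrate, read after 2 h substrate loading. Cells were HCT116 carrying the p53-responsive beta-lactamase reporter, dosed 16 h at 37C, 5% CO2; CellTiter-Glo measured in parallel.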

[14] = Tanguay_ZF_120hpf_MORT_legacy: (Legacy) Oregon State University Tanguay Lab 120 Hour Post-fertilization zebrafish Assay for Mortality (AID 2283633)
Summary of the method: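 5D WT zebrafish, chorion removed 4 hpf; 1 embryo/well from 6 hpf; static exposure to 120 hpf, 28C, dark, sealed. Final DMSO 0.64%. Readout: binary mortality, brightfield, 24 + 120 hpf; DMSO as negative control.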

[15] = Tanguay_ZF_120hpf_YSE_legacy: (Legacy) Oregon State University Tanguay Lab 120 Hour Post-fertilization zebrafish Assay for Yolk Sac Edema (AID 2283634);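 as to AC50: actives raise the incidence of yolk sac edema above the DMSO baseline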
Summary of the method: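 Dechorionate (pronase, 4 hpf) → place one 6 hpf embryo per well → static compound exposure, sealed and foil-covered, 28C, to 120 hpf → record yolk sac edema as present or absent. Final DMSO 0.64%.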

[16] = Tanguay_ZF_120hpf_AXIS_legacy: (Legacy) Oregon State University Tanguay Lab 120 Hour Post-fertilization zebrafish Assay for Body Axis Malformation (AID 2283635);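 as to AC50: potency for an increased fraction of larvae scored with body axis malformation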
Summary of the method: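 Chorion is removed with pronase at 4 hpf, then single 6 hpf embryos are dosed (final DMSO 0.64%) and held statically at 28C in sealed, foil-covered plates. At 120 hpf body axis malformation is recorded as present or absent.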

[17] = Tanguay_ZF_120hpf_EYE_legacy: (Legacy) Oregon State University Tanguay Lab 120 Hour Post-fertilization zebrafish Assay for Eye Malformation (AID 2283636)
Summary of the method: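 Read-out is binary presence or absence of eye malformation, scored by brightfield microscopy at 120 hpf. Single larvae were exposed from 6 hpf in embryo medium containing 0.64% DMSO, with DMSO as baseline.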

[18] = Tanguay_ZF_120hpf_SNOU_legacy: (Legacy) Oregon State University Tanguay Lab 120 Hour Post-fertilization zebrafish Assay for Snout Malformation (AID 2283637)
Summary of the method: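 Snout malformation read as a yes/no call on brightfield images of 120 hpf larvae (Tropical 5D strain). Static exposure began at 6 hpf on dechorionated embryos in 0.64% DMSO, with gain of signal analysed versus DMSO controls.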

[19] = TOX21_p53_BLA_p3_viability: Viability Assessment in the Tox21 HCT-116 p53 Agonism Beta-lactamase Assay, Phase 3 (AID 2283593);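 also: cells exposed to compound for 16 h before reading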
Summary of the method: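 Cellular ATP was quantified by CellTiter-Glo luminescence, read after 30 min at room temperature. Beforehand, HCT116 cells (4000/well) received compound 5 h post-seeding, 217-fold diluted from DMSO, then incubated 16 h at 37C.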

Sequence of Cellular tumor antigen p53 (Homo sapiens) (P04637 whole entry, looked up): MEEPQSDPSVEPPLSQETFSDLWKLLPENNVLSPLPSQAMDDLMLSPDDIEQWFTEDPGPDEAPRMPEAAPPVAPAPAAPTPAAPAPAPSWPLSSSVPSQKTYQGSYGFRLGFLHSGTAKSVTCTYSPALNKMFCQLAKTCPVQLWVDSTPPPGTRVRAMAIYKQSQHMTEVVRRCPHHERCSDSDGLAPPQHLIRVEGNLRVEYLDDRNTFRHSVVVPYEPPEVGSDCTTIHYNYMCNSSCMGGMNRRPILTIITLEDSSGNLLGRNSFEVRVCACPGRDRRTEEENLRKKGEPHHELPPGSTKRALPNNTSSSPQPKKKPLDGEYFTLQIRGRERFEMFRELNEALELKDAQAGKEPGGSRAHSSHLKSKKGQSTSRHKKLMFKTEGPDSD

CCCCSP(=O)(SCCCC)SCCCC
outcome [1]: inactive
outcome [2]: inactive
outcome [3]: inactive
outcome [4]: inactive
outcome [5]: inactive
AC50 [6]: 63.5 µM (active)
outcome [7]: inactive
outcome [8]: inactive
outcome [9]: inactive
outcome [10]: inactive
outcome [11]: inactive
outcome [12]: inactive
outcome [13]: inactive
outcome [14]: inactive
AC50 [15]: 7.24 µM (active)
outcome [16]: inactive
outcome [17]: inactive
outcome [18]: inactive

FC(F)C(F)(F)OCC(Cn1cncn1)c1ccc(Cl)cc1Cl (configuration not stated)
AC50 [1]: 3.87 µM (active)
AC50 [2]: 31.5 µM (active)
AC50 [3]: 38.1 µM (active)
AC50 [4]: 76.8 µM (active)
AC50 [5]: 86.9 µM (active)
AC50 [6]: 75.2 µM (active)
outcome [7]: inactive
outcome [8]: inactive
outcome [19]: inactive
outcome [9]: inactive
AC50 [10]: 60.5 µM (active)
outcome [11]: inactive
outcome [12]: inactive
outcome [13]: inactive
outcome [14]: inactive
AC50 [15]: 43.2 µM (active)
AC50 [16]: 15.7 µM (active)
AC50 [17]: 47.5 µM (active)
AC50 [18]: 47 µM (active)

O=C(O)c1cc(Oc2ccc(C(F)(F)F)cc2Cl)ccc1[N+](=O)[O-]
outcome [1]: inactive
AC50 [3]: 22.7 µM (active)
outcome [4]: inactive
outcome [5]: inactive
outcome [6]: inactive
outcome [14]: inactive
outcome [15]: inactive
outcome [16]: inactive
outcome [17]: inactive
outcome [18]: inactive

Source: PubChem BioAssay (EPA / NIEHS)
